The source of these data is publication PMC7819943, “Rice protein-binding microarrays: a tool to detect cis-acting elements near promoter regions in rice”.

In all, about 68,000 sequences were measured (“fluorescence intensity (a.u.)”: median about 9,100, highest 2% from about 16,000 on). The entries come from a sample that favours the highest values as a whole.

OsWRKY34, sequence (Q0JBA9 entry or part of it): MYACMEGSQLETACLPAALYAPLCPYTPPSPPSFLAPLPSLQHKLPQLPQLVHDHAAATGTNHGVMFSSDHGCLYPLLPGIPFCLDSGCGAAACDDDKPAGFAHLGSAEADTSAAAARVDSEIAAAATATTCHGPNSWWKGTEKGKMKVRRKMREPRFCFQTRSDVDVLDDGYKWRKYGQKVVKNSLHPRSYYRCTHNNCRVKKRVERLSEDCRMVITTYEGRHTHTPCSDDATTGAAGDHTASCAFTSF

The experiment addresses OsWRKY34 (Oryza sativa, UniProt Q0JBA9 1-250). Briefly: protein-binding microarray (RPBM); PBS, 2% BSA, 51.3 ng/ul salmon testes DNA, 50 uM zinc acetate, 200 nM TF, 25 C, 1 h; high values mean tight binding. Particulars: protein: recombinant; tags: N-terminal polyhistidine and DsRed monomer fusion (pET32a); label: CyDye5-dUTP incorporated in the synthesized complementary strand; 3' TTTTT single-stranded linker to array surface; dsDNA, one strand shown. The method in brief: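 Binding signal here means per-feature fluorescence intensity in arbitrary units. The values were read on an Axon 4000B scanner after a custom Agilent array, double-stranded by primer extension with Cy5-dUTP, was incubated with 200 nM protein at 25 °C for 1 h in PBS with 2% BSA, salmon testes DNA and 50 µM zinc acetate, then washed. The proteins were transcription factors with an N-terminal polyhistidine tag and DsRed, expressed in E. coli BL21-CodonPlus and purified on Ni–NTA.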
Turning to “TATCCGATCCATGGCGTTCTCTTGAGTCCAGAGAGTATTTCGGAGTCACCTAGTGCAG”, the binding signal is 8460 fluorescence intensity (a.u.).

As for “TGATCGAGAGAGGTGTTGTTGGAAGCTTGGTTGGTTGGGGCGGAGTCACCTAGTGCAG”, the binding signal is 9000 fluorescence intensity (a.u.).

For the sequence “GAGCACATACTTTGGTCATTAATGGTGATTATAATGATATCGGAGTCACCTAGTGCAG”, the binding signal was 8820 fluorescence intensity (a.u.).

For “GTTTTACACTATTCACGTTCAACGTTTGACCGTTCGTCTTCGGAGTCACCTAGTGCAG”, the binding signal is 13400 fluorescence intensity (a.u.).

Take “GTGGCGCGAGGGGAGGGAAGGGTAGGGCGGCGCGGCGGCGCGGAGTCACCTAGTGCAG”: the binding signal is 9730 fluorescence intensity (a.u.).

In the case of “ACCATGTTGACTTTTTGCACATTTATAGAATCTTTTGGTACGGAGTCACCTAGTGCAG”, the binding signal is 21800 fluorescence intensity (a.u.).

“GTGGGAGTGGCGGTGTCGGGTCCGGAACGAAACGGCGGGGCGGAGTCACCTAGTGCAG”: the binding signal is 10300 fluorescence intensity (a.u.).

In the case of “ATTTTTGTCTTGAGTTAACACCGTCACGTTGCCTTCACGGCGGAGTCACCTAGTGCAG”, the binding signal is 9960 fluorescence intensity (a.u.).

“TTTGGGGTTCAGCGGGCATTTGTTTTGATTGTTTCTTATTCGGAGTCACCTAGTGCAG”: the binding signal is 23400 fluorescence intensity (a.u.).

For the sequence “GGTTTCGTTCGCGAGGAGGAGAGATCTGGTTGGGGAGATGCGGAGTCACCTAGTGCAG”, the binding signal is 9660 fluorescence intensity (a.u.).

“ATTTTGACTTTTTCTTGTACTGTTTGACCATTCATCTTATCGGAGTCACCTAGTGCAG”: the binding signal is 16200 fluorescence intensity (a.u.).

In the case of “CTTTTCTCATCCCTTTTGTTTCTTCACTCCGGCTCACCGCCGGAGTCACCTAGTGCAG”, the binding signal was 8230 fluorescence intensity (a.u.).

Regarding “TCAAAATGTTCGACACCGTTGACTTTTTAACACATGTTTGCGGAGTCACCTAGTGCAG”, the binding signal was 14400 fluorescence intensity (a.u.).

In the case of “CTCCTCGCCTTCTTCTCCATCTCCATCTCGCATCTTCTCTCGGAGTCACCTAGTGCAG”, the binding signal is 11400 fluorescence intensity (a.u.).

For the sequence “TTTACATCTAATATTTTTTATTTGGGGTTCAGCGGGCATTCGGAGTCACCTAGTGCAG”, the binding signal is 11100 fluorescence intensity (a.u.).

Turning to “CCGTGCCCACCTGAGCTCGCTTCGCCGCCATTGGCAGCCTCGGAGTCACCTAGTGCAG”, the binding signal is 9100 fluorescence intensity (a.u.).

Consider “TGCTAAACCTGTGGTGTTAAATCTGGCTGGTTGCCTGTCTCGGAGTCACCTAGTGCAG”, for which the binding signal was 9280 fluorescence intensity (a.u.).

For “ACCTTTTATGGTGGGGTAGGAGTAGGTGACGGTGGAGATTCGGAGTCACCTAGTGCAG”, the binding signal is 19000 fluorescence intensity (a.u.).

“GGCGTTGGTCACCTCCCGTGAGTCGTCCTCTATTCCTCTTCGGAGTCACCTAGTGCAG”: the binding signal was 11100 fluorescence intensity (a.u.).

As to “AGTGAACTTGGTTCTGTGGTTGCATGTATTTGGTGGAGGGCGGAGTCACCTAGTGCAG”, the binding signal was 9170 fluorescence intensity (a.u.).

As to “CGTCGATCTCTATCTCTCTCTCTCGCTTGTTCTTCTTCACCGGAGTCACCTAGTGCAG”, the binding signal was 15200 fluorescence intensity (a.u.).

Take “CCTGTCATGGAGGATGTTTCCTGAAGTTTCAGAGCTGTATCGGAGTCACCTAGTGCAG”: the binding signal was 8310 fluorescence intensity (a.u.).

Regarding “TATATATACACACACACACAAACACACACACACACACACACGGAGTCACCTAGTGCAG”, the binding signal was 8720 fluorescence intensity (a.u.).
